“And” between values parts separate entries of the source, which are not always exact repeats. Equal values may be shown once. Screen size: about 5,500 compounds; about 2,000 (36%) were called active. Roughly 18% stayed inconclusive and do not appear here. No stated cut-off is given here; in the data, active means normalized growth mostly below about 0.91 (no sharp cut-off); inconclusive means no clear call, values can overlap the other calls; inactive means mostly above about 0.92. The list shows a part of the results.
Experiment: chemical genetic growth profiling, strain panel (AID 1159580);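 further: tested at 20 µM; growth read once vehicle control cultures reached saturation at 30 °C; 1 = growth at the plate median or of vehicle wells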
Conditions: S. cerevisiae deletion strains, growth OD

Measured: normalized growth

CCCc1cc(=O)[nH]c(=S)[nH]1
inactive: locus YAL013W, strain DEP1, stronger effect = lower value 1.02 | locus YAL021C, strain ccr4, stronger effect = lower value 1.02 | locus YAL026C, strain drs2, stronger effect = lower value 1.03 | locus YAL030W, strain snc1, stronger effect = lower value 1.02 | locus YBL061C, strain skt5, stronger effect = lower value 1.03 | locus YBR009C, strain hhf1, stronger effect = lower value 1.02 | locus YBR021W, strain FUR4, stronger effect = lower value 0.987 | locus YBR023C, strain chs3, stronger effect = lower value 1.02 | locus YBR171W, strain sec66, stronger effect = lower value 1.04 | locus YBR229C, strain ROT2, stronger effect = lower value 1 | locus YBR231C, strain swc5, stronger effect = lower value 1 | locus YBR279W, strain paf1, stronger effect = lower value 0.988 | locus YCL011C, strain gbp2, stronger effect = lower value 1.01 | locus YCL016C, strain dcc1, stronger effect = lower value 1.01 | locus YCL029C, strain bik1, stronger effect = lower value 0.994 | locus YCL069W, strain vba3, stronger effect = lower value 1.02 | locus YCR088W, strain abp1, stronger effect = lower value 1.01 | locus YDL005C, strain med2, stronger effect = lower value 1.03 | locus YDL035C, strain GPR1, stronger effect = lower value 1.01 | locus YDL040C, strain nat1, stronger effect = lower value 1.01 | locus YDL074C, strain BRE1, stronger effect = lower value 1.03 | locus YDL101C, strain DUN1, stronger effect = lower value 1.01 | locus YDL134C, strain PPH21, stronger effect = lower value 1.01 | locus YDL185W, strain tfp1, stronger effect = lower value 1.02 | locus YDL192W, strain arf1, stronger effect = lower value 1 | locus YDR001C, strain nth1, stronger effect = lower value 1.01 | locus YDR069C, strain doa4, stronger effect = lower value 1.01 | locus YDR101C, strain arx1, stronger effect = lower value 0.985 | locus YDR137W, strain rgp1, stronger effect = lower value 1.02 | locus YDR150W, strain NUM1, stronger effect = lower value 1.01 | locus YDR159W, strain sac3, stronger effect = lower value 0.995 | locus YDR162C, strain NBP2, stronger effect = lower value 1.02 | locus YDR195W, strain ref2 0.999 | locus YDR297W, strain sur2, stronger effect = lower value 1.01 | locus YDR318W, strain mcm21, stronger effect = lower value 0.985 | locus YDR334W, strain swr1, stronger effect = lower value 1.03 | locus YDR335W, strain msn5, stronger effect = lower value 1.01 | locus YDR388W, stronger effect = lower value 0.989 | locus YDR392W, strain spt3, stronger effect = lower value 0.997 | locus YDR502C, strain sam2, stronger effect = lower value 0.989 | locus YEL003W, strain gim4, stronger effect = lower value 1.01 | locus YEL037C, strain rad23, stronger effect = lower value 1.03 | locus YEL061C, strain CIN8 (second series), stronger effect = lower value 1.03 | locus YEL061C, strain CIN8, stronger effect = lower value 1.01 | locus YER015W, strain faa2, stronger effect = lower value 1.01 | locus YER016W, strain bim1, stronger effect = lower value 1 | locus YER110C, stronger effect = lower value 0.991 | locus YER111C, strain swi4, stronger effect = lower value 1 | locus YER155C, strain BEM2 (second series), stronger effect = lower value 1.04 | locus YER155C, strain BEM2, stronger effect = lower value 1.01 | locus YER167W, strain BCK2, stronger effect = lower value 1.01 | locus YFR010W, strain ubp6, stronger effect = lower value 1.02 | locus YGL078C, strain dbp3, stronger effect = lower value 0.996 | locus YGL086W, strain mad1, stronger effect = lower value 0.987 | locus YGL167C, strain pmr1, stronger effect = lower value 1.02 | locus YGL173C, strain kem1, stronger effect = lower value 1.04 | locus YGL227W, strain vid30, stronger effect = lower value 1.03 | locus YGL240W, strain doc1, stronger effect = lower value 1 | locus YGL248W, strain PDE1, stronger effect = lower value 1.01 | locus YGL253W, strain hxk2, stronger effect = lower value 0.995 | locus YGR078C, strain PAC10, stronger effect = lower value 1 | locus YGR135W, strain pre9, stronger effect = lower value 0.994 | locus YGR229C, strain SMI1, stronger effect = lower value 1.02 | locus YGR252W, strain gcn5, stronger effect = lower value 0.901 | locus YHR013C, strain ard1, stronger effect = lower value 1.09 | locus YHR027C, strain rpn1, stronger effect = lower value 1.01 | locus YHR030C, strain SLT2, stronger effect = lower value 1.02 | locus YHR079C, strain IRE1 (second series), stronger effect = lower value 0.983 | locus YHR079C, strain IRE1, stronger effect = lower value 1.03 | locus YHR094C, strain hxt1, stronger effect = lower value 0.993 | locus YHR129C, strain ARP1, stronger effect = lower value 1.02 | locus YHR142W, strain chs7, stronger effect = lower value 1.05 | locus YHR200W, strain rpn10, stronger effect = lower value 1.01 | locus YIL066C, strain RNR3, stronger effect = lower value 1 | locus YIL073C, strain SPO22, stronger effect = lower value 0.955 | locus YIL125W, strain kgd1, stronger effect = lower value 1 | locus YIR030C, strain dcg1, stronger effect = lower value 0.998 | locus YJL092W, strain hpr5, stronger effect = lower value 1.02 | locus YJL095W, strain BCK1 (second series), stronger effect = lower value 1.02 | locus YJL095W, strain BCK1, stronger effect = lower value 1.01 and 0.999 | locus YJL115W, strain asf1, stronger effect = lower value 1.02 | locus YJL129C, strain trk1, stronger effect = lower value 1.01 | locus YJL134W, strain LCB3, stronger effect = lower value 1.01 | locus YJL154C, strain vps35, stronger effect = lower value 1 | locus YJL164C, strain tpk1, stronger effect = lower value 1.02 | locus YJL166W, strain qcr8, stronger effect = lower value 1.04 | locus YJL168C, strain set2, stronger effect = lower value 0.989 | locus YJL187C, strain SWE1 (second series), stronger effect = lower value 1.01 | locus YJR043C, strain POL32, stronger effect = lower value 1 | locus YJR066W, strain TOR1, stronger effect = lower value 0.971
